The OligoGym collection

target: MUC20; assay: pooled miR-30 sensor sort-seq; sequence = guide strand; conditions: shRNA
Also: reference of the scale not given here.

Sequence	sensor-assay potency score (higher = more potent)
TCTGTGGTCGGCCTCGTCCGGG	-1.58
TACTGAAACACAGAACATGTGC	0.46
TGAAACACAGAACATGTGCCAA	-0.681
TTCATCGTGGTCTTCGCTGAGG	-0.448
TTAATAACCTCGATGTTTGTGA	-0.0395
TTGTGAGTGTCTTTGCCTCTTC	-0.403
TTGGTGTCTCAACAGAGAGGGC	-0.842
TTCGCTGAGGTTGTGATCTTGG	0.418
TTCACCTGCACTCACGTCTGTG	-1
TTTACTGAAACACAGAACATGT	-0.607
TAACTTGGTGTCTCAACAGAGA	-0.859

target: MUC4; assay: as above; conditions: shRNA

Sequence	sensor-assay potency score (higher = more potent)
TAGATGGAGAAGGACACACAGC	-1.17
TTCAGGAAATAGGAGAACCTGG	-1.36
TTCACCATAGAACGTCTCGTAT	-0.617
TAGTCTTGTCTTGATTCCCAGT	-0.823
TTGAAGGTGTAACTGACACCAT	0.0208
TAACTGACACCATCCAAGGTGG	-0.587
TTGTGAGTAGAAAACAGGGGTG	-0.53
